# Experimental data: PubChem BioAssay (NCATS)
# Values without a mark were called inactive. Results filed as inconclusive are left out. Calls of active or inactive are those of the source. Unless noted, calls follow the shape of the dose curve; as a rule, active = well fitted curve in either direction with a large enough effect (not every such curve was filed as active); inconclusive = small, poorly fitted or top-dose-only effect, or another doubt; inactive = flat fitted curve, though single readings scatter.
# Experiments:
# [1] = AP1 Signaling Pathway (AID 357); settings: ME-180 AP-1-bla reporter, EGF-induced, beta-lactamase ratio, 5 h; at 17.2 µM (top of the series) unless noted; also: % is scaled to controls: 0 for no effect and ±100 for the full control effect
# How it was run: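 Modulation of EGF-driven AP-1 transcription was assessed with a beta-lactamase reporter in ME-180 cells. Compound and EC50 EGF were co-incubated 5 hours at 37 °C before 2.5-hour CCF4 loading at room temperature and dual-emission reading.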
# [2] = NFAT Signaling Pathway (AID 444); settings: Jurkat NFAT-bla M1, carbachol, beta-lactamase ratio, 5 h; at 17.2 µM (top of the series) unless noted;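 also: carbachol stimulus at about its EC50 of 1 µM final; % is scaled to controls: 0 for no effect and ±100 for the full control effect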
# How it was run: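 Jurkat cells with NFAT-driven β-lactamase reporter and co-expressed M1 receptor, stimulated with carbachol (final 1 uM, ~EC50), compound titration, 5 h at 37 °C. CCF4 loaded 1 h at RT; 460/530 nm ratio gave %activity and AC50.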
# [3] = Stat Signaling Pathway (AID 446);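 also: ME-180 cervical cancer cells given 40 pM IL-6 alongside compound; SIE-controlled beta-lactamase reporter measured as 460/530 nm FRET emission ratio; % is scaled to controls: 0 for no effect and ±100 for the full control effect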
# How it was run: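 Reporter line: ME-180 cervical carcinoma, SIE-beta-lactamase. Treatment: compound with 40 pM IL-6, 5 hrs, 37 C, in low-serum OPTI-MEM with 10 mM HEPES pH 7.3. Detection: 460/530 nm fluorescence.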
# [4] = target: Glucocorticoid receptor (Homo sapiens) (UniProt P04150); test: GR-GFP Redistribution (AID 450;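 active = compounds whose dose series gives a full or clear partial fitted curve of increased nuclear translocation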; also: potency is read from the fitted curve at half-maximal effect); settings: U2OS GR-GFP nuclear translocation, laser cytometry, 2 h
# [5] = target: Cytochrome P450 1A2 (Homo sapiens) (UniProt P05177); test: p450-cyp1a2 (AID 410; calls by dose curve; also: potency is read from the fitted curve at half-maximal effect;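 as to activity change, negative = inhibition: -100% = full effect of reference inhibitor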)
# How it was run: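 Inhibition was calculated relative to 57 uM furafylline (full inhibition). The reaction used human CYP1A2 at 20nM with Luciferin-ME at its Km, 100uM, driven by an NADPH-regenerating system for 60 min at room temperature.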
# [6] = target: 3',5'-cyclic-AMP phosphodiesterase 4B (Homo sapiens) (UniProt Q07343); test: qHTS Assay for Inhibitors of PDE-IV (AID 607; active = well fitted activation curve with a large enough effect in the main read-out, with a control signal flat, not every such curve was filed as active; also: % of control where 0% means no effect)
# How it was run: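 Cell-based read-out of cAMP via a modified cyclic nucleotide-gated channel and membrane potential dye (535/590 nm) in HEK293 cells expressing PDE4 endogenously. Compounds tested up to 22.9 uM final; 100 uM RO 20-1724 reference.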
# [7] = target: Cytochrome P450 3A4 (Homo sapiens) (UniProt P08684); test: qHTS Assay for Activators of Cytochrome P450 3A4 (AID 885; active = well fitted curve in the direction sought with a large enough effect; an effect the other way counts as inactive or inconclusive; also: nearly all actives have a fitted effect of over 65% in size)
# How it was run: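 Signal was normalized against complete inhibition by 57 uM ketoconazole. The reaction used 20nM CYP3A4 with 25uM Luciferin-PPXE, 10-min compound preincubation and a 60-min NADPH-supported step at RT.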
# [8] = qHTS Assay for Identification of Small Molecule Antagonists for Thrombopoietin (TPO) Signaling Pathway (AID 918; active = well fitted curve in the direction sought with a large enough effect; an effect the other way counts as inactive or inconclusive; also: potency is read from the fitted curve at half-maximal effect; nearly all actives have a fitted effect of over 60% in size); settings: TPO-dependent cell signaling reporter, antagonist mode
# How it was run: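 First, Ba/F3 reporter cells expressing human TPO receptor were held overnight without IL-3. Next, compound and 26 pM TPO were added. After 24 hrs incubation at 37 C, luciferase luminescence under the Glycoprotein IIb promoter was recorded.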
# [9] = target: Muscarinic acetylcholine receptor M1 (Rattus norvegicus) (UniProt P08482); test: qHTS Assay for Antagonists of Acetylcholine Muscarinic M1 Receptor: Kinetic Measurement of Intracellular Calcium Response (AID 943; active = well fitted curve in the direction sought with a large enough effect; an effect the other way counts as inactive or inconclusive;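 also: Fluo-4 calcium signal as peak divided by basal fluorescence over 4 min; nearly all actives have a fitted effect of over 75% in size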)
# How it was run: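 Intracellular calcium flux, recorded with Fluo-4 in a kinetic plate reader, served as signal; the response to carbachol at EC80 (100 nM final) was taken as maximal over minimal fluorescence after a 10 min compound pre-incubation in rat M1-CHO cells.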
# [10] = target: Alpha-galactosidase (Coffea arabica) (UniProt Q42656); test: Counterscreen for Glucocerebrosidase Inhibitors: qHTS Assay for Coffee Bean alpha-Galactosidase at pH 4.5 (AID 957; active = well fitted curve in the direction sought with a large enough effect; an effect the other way counts as inactive or inconclusive;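 also: plate controls were enzyme alone for no effect and no enzyme for full effect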)
# How it was run: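 AC50 values derive from Hill-equation modeling of concentration-response data, normalized to no-enzyme and full-activity controls. The pH 4.5 citrate assay used 2 nM coffee bean enzyme and 80 uM fluorogenic substrate for 20 min.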
# [11] = target: Pyruvate kinase PKM (Homo sapiens) (UniProt P14618); test: qHTS Assay for Inhibitors of Human Muscle Pyruvate Kinase (AID 958; active = well fitted curve in the direction sought with a large enough effect; an effect the other way counts as inactive or inconclusive)
# How it was run: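 PKM2, human, >95% pure, 0.1 nM; PEP 0.5 mM (Km), ADP 0.1 mM; 50 mM imidazole pH 7.2, 50 mM KCl, 0.01% Tween 20, 0.05% BSA; 1 h RT; luciferase luminescence readout.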
# [12] = target: Alpha-galactosidase A (Homo sapiens) (UniProt P06280); test: Counterscreen for Glucocerebrosidase Inhibitors: qHTS Assay for Human alpha-Galactosidase at pH 4.5 (AID 992; active = well fitted curve in the direction sought with a large enough effect; an effect the other way counts as inactive or inconclusive; also: 0% is about no effect)
# How it was run: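 Quantitative HTS: compounds tested from 0.7 nM up to 77 uM against 2 nM enzyme with 80 uM 4-MU alpha-D-galactopyranoside. The 20 min room-temperature reaction is stopped with 1M NaOH/1M glycine, pH 10.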
# [13] = target: alpha-glucosidase (Oryza sativa, rice) (UniProt Q653V4); test: Counterscreen for Glucocerebrosidase Inhibitors: qHTS Assay for Rice alpha-Glucosidase at pH 5.0 (AID 997; active = well fitted curve in the direction sought with a large enough effect; an effect the other way counts as inactive or inconclusive;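 also: 0% = full activity with enzyme and -100% = basal without enzyme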)
# How it was run: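 Rice alpha-glucosidase (4 nM final) with 400 uM 4-methylumbelliferyl-alpha-D-glucopyranoside in citrate buffer pH 5.0, 20 min at room temperature, stopped at pH 10; fluorescence 365/440 nm, compounds 0.7 nM–77 uM, AC50 from Hill fits.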
# [14] = target: Alpha-galactosidase (Coffea arabica) (UniProt Q42656); test: Counterscreen for Glucocerebrosidase Inhibitors: qHTS Assay for Coffee Bean alpha-Galactosidase at pH 5.9 (AID 998; active = well fitted curve in the direction sought with a large enough effect; an effect the other way counts as inactive or inconclusive;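 also: plate controls were uninhibited enzyme for no effect and no-enzyme basal signal for full effect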)
# How it was run: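 Green coffee bean enzyme (2 nM) with 4-methylumbelliferyl alpha-D-galactopyranoside (80 uM) in 50 mM citric acid, 0.005% Tween-20, pH 5.9, 20 min at room temperature; compounds 0.7 nM–77 uM. Stopped at pH 10, fluorescence Ex365/Em440; Hill-fit AC50.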
# [15] = target: Glucocorticoid receptor (Homo sapiens) (UniProt P04150); test: GR-EFC Redistribution (AID 451; calls by dose curve; also: potency is read from the fitted curve at half-maximal effect); settings: CHO-K1 GR-EFC translocation, beta-gal luminescence, 2 h
# How it was run: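 CHO-K1 cells expressing nuclear EA and GR-ED fragments of b-gal; compounds titrated up to 46 uM final, 2 h at 37 C. GR nuclear translocation read as complemented b-gal luminescence after 1 h RT detection.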
# [16] = target: Mitogen-activated protein kinase 10 (Mus musculus) (UniProt Q61831); test: JNK3 AlphaScreen Assay (AID 530);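 also: kinase came from lysate of stimulated human HepG2 cells; signal reports phosphorylation of biotinylated GST-cJun 1-79 at Ser73 with 10 µM ATP; % is scaled to controls: 0 for no effect and ±100 for the full control effect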
# How it was run: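 qHTS format: compounds tested as titrations against IL-1beta/TNF-alpha-activated HepG2 lysate JNK3 with biotin-GST-cJun substrate and 10 uM ATP at room temperature. Loss of anti-phospho-cJun AlphaScreen signal indicates inhibition.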
# [17] = target: Cytochrome P450 2C9 (Homo sapiens) (UniProt P11712); test: qHTS Assay for Inhibitors and Substrates of Cytochrome P450 2C9 (AID 883; active = well fitted curve in the direction sought with a large enough effect; an effect the other way counts as inactive or inconclusive; also: % is scaled to controls: 0 for no effect and ±100 for the full control effect; nearly all actives have a fitted effect of over 60% in size)
# How it was run: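 10nM CYP2C9 + 100uM Luciferin-H (=KM), 25mM KPO4; cpd 10 min 37C; NADPH regen, 60 min 37C; stop/detect with P450 Glo-Buffer 20 min; luminescence. Norm. to 57uM sulphaphenazole as full inhibition.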
# [18] = target: Cytochrome P450 2D6 (Homo sapiens) (UniProt P10635); test: qHTS Assay for Inhibitors and Substrates of Cytochrome P450 2D6 (AID 891; active = well fitted curve in the direction sought with a large enough effect; an effect the other way counts as inactive or inconclusive;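 also: luciferin methyl ether substrate demethylated by CYP2D6 with NADPH regeneration; % is scaled to controls: 0 for no effect and ±100 for the full control effect; nearly all actives have a fitted effect of over 60% in size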)
# How it was run: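 Human CYP2D6 (5 nM) with 30 uM Luciferin-ME EGE (at Km) in 100 mM KPO4, compound preincubated 10 min, then NADPH regeneration system for 60 min at room temperature. Luciferin read by luminescence; normalized to 1.43 uM quinidine.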
# [19] = target: Cytochrome P450 2C19 (Homo sapiens) (UniProt P33261); test: qHTS Assay for Inhibitors and Substrates of Cytochrome P450 2C19 (AID 899; active = well fitted curve in the direction sought with a large enough effect; an effect the other way counts as inactive or inconclusive; also: % is scaled to controls: 0 for no effect and ±100 for the full control effect; nearly all actives have a fitted effect of over 60% in size)
# How it was run: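 Luminescent read-out of luciferin formed from Luciferin-H EGE (10uM, equal to KM). Enzyme 5nM in 50mM KPO4; compound added, 10 min at 37C, then NADPH regenerating system for 60 min at 37C. Full inhibition defined by 57uM ketoconazole.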
# Chain of Glucocorticoid receptor (Homo sapiens) (P04150 whole entry, looked up, the tested form may be a part): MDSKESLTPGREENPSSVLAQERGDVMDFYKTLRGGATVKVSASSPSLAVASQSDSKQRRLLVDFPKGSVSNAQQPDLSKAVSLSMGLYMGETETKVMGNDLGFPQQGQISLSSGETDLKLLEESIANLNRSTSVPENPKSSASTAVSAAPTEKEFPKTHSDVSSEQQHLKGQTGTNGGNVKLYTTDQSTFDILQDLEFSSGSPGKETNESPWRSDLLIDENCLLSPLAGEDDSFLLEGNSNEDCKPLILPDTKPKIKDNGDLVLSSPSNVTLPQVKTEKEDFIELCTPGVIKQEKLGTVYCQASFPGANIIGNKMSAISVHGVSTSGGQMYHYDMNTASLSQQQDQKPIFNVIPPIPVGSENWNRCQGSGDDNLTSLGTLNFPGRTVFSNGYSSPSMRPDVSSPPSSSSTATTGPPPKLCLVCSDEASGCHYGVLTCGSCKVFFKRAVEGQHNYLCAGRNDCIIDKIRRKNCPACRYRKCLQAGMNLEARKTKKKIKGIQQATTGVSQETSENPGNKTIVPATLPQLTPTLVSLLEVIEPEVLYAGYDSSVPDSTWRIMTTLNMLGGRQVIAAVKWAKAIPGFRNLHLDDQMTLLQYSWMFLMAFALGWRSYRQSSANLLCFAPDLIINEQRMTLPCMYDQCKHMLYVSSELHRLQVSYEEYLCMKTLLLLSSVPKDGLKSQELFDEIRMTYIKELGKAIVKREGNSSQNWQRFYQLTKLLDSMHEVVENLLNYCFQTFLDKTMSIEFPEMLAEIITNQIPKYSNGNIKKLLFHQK
# Chain of 3',5'-cyclic-AMP phosphodiesterase 4B (Homo sapiens) (Q07343 whole entry, looked up): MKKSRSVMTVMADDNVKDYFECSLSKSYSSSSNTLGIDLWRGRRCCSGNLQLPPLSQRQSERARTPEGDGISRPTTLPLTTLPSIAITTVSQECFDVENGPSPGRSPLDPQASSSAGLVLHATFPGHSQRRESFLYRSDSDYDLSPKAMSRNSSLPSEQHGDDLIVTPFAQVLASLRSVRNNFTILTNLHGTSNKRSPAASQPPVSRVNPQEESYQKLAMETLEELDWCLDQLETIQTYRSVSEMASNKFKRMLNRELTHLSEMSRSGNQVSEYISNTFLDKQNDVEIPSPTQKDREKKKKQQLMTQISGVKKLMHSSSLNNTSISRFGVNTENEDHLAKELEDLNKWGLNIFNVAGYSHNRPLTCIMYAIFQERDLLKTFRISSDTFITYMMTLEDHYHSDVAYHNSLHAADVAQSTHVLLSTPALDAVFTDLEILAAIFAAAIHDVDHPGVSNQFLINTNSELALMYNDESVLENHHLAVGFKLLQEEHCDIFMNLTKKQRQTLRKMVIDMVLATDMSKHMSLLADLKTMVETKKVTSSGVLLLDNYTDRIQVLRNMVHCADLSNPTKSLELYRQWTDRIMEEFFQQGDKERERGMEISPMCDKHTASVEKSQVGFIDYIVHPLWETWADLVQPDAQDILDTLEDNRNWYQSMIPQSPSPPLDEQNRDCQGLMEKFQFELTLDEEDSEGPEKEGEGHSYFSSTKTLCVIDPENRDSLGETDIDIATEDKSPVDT
# Chain of Cytochrome P450 1A2 (Homo sapiens) (P05177 whole entry, looked up): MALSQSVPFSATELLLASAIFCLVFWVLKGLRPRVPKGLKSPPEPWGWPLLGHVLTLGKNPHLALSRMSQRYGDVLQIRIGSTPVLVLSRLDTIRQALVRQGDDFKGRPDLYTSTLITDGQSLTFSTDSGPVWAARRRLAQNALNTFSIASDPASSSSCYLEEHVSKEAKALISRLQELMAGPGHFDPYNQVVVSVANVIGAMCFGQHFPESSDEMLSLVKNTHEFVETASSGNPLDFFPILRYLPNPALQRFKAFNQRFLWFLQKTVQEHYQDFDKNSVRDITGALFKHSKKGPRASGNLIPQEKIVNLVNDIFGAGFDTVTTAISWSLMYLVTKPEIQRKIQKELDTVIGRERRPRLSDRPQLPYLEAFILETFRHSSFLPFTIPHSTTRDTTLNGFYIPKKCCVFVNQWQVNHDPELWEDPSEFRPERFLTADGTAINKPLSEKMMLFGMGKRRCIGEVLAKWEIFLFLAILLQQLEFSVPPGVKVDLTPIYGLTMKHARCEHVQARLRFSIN
# Chain of Alpha-galactosidase (Coffea arabica) (Q42656 whole entry, looked up): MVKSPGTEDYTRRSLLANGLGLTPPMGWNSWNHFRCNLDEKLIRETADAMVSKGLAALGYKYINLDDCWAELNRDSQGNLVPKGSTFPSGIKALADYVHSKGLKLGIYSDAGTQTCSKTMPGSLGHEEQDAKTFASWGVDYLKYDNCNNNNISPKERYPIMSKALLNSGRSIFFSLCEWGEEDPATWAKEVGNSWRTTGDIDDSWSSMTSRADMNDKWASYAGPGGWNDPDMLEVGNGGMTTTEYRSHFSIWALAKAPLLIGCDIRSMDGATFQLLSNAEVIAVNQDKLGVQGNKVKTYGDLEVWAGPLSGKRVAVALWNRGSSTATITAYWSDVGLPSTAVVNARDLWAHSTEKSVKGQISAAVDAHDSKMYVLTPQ
# Chain of Cytochrome P450 2C9 (Homo sapiens) (P11712 whole entry, looked up): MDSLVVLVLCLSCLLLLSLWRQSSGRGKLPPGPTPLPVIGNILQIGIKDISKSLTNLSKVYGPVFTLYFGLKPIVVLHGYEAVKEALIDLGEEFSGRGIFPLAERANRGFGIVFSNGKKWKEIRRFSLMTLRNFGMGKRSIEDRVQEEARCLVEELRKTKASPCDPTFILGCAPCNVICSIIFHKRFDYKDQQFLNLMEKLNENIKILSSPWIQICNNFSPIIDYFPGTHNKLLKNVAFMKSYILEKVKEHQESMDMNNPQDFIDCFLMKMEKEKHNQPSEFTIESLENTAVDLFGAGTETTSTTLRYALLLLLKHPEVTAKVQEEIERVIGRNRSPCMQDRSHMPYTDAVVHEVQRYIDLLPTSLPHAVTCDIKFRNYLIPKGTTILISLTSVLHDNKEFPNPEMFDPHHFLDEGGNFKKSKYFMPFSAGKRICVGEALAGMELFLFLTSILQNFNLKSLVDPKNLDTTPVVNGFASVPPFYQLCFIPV
# Chain of Alpha-galactosidase A (Homo sapiens) (P06280 whole entry, looked up): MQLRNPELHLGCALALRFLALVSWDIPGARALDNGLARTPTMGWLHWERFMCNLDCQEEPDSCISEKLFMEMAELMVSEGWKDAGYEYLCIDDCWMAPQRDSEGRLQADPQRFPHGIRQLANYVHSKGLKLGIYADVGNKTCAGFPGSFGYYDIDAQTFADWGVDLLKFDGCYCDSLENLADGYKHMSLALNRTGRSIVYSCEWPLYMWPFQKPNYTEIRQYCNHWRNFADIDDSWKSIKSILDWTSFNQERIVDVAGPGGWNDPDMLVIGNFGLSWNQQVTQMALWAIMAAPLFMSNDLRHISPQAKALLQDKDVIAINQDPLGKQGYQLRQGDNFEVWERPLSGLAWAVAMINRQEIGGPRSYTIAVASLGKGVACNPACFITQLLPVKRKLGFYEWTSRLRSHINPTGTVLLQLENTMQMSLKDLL
# Chain of Pyruvate kinase PKM (Homo sapiens) (P14618 whole entry, looked up): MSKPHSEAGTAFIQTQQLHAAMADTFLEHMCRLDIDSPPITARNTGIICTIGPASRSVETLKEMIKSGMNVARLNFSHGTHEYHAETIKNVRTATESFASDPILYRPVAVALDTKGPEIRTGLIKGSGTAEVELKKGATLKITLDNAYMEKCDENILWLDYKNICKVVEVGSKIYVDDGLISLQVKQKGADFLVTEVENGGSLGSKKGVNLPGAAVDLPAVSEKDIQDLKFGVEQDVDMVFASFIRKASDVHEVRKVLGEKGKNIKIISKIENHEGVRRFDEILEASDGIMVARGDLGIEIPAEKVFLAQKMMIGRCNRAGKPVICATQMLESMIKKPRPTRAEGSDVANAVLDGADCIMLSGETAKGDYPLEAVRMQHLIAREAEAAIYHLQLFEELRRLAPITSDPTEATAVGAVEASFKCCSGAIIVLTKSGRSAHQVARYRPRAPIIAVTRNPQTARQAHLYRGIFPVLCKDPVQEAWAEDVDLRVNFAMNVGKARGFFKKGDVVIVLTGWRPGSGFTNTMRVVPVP
# Chain of Muscarinic acetylcholine receptor M1 (Rattus norvegicus) (P08482 whole entry, looked up): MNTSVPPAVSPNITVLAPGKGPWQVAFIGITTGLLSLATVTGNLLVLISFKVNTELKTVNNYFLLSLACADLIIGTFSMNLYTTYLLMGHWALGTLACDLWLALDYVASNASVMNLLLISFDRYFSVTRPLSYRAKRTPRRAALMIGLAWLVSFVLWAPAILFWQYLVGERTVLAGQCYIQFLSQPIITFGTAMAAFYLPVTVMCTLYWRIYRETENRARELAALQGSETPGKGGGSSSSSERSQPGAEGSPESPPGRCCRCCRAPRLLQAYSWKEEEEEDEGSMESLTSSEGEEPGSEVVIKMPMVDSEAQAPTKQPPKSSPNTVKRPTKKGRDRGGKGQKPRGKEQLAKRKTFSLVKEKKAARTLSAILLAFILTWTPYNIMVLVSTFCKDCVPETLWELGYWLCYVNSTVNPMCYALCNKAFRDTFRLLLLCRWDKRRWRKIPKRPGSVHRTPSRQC
# Chain of Cytochrome P450 2C19 (Homo sapiens) (P33261 whole entry, looked up): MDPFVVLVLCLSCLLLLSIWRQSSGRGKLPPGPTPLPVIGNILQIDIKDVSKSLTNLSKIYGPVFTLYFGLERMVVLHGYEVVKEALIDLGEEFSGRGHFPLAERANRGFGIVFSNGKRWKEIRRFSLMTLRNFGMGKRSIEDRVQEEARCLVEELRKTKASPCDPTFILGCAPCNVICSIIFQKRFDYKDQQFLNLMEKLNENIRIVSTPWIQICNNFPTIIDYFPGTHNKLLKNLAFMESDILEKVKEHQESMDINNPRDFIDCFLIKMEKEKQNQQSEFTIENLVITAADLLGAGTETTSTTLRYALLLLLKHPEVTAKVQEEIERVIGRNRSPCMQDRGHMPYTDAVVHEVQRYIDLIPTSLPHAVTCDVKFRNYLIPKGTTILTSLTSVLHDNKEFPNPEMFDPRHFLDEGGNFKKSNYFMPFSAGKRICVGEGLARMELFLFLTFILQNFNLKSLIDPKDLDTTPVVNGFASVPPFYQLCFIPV
structure (smiles),measurement,setting,value
CC1(c2ccccc2)NCCN2C(=O)CSC21 (stereo not drawn),"activity change, negative = inhibition",[1],2.95%
same,"activity change, negative = inhibition",[2],-7.83%
same,outcome,[3],inactive
same,Potency,[4],> 20.6 µM
C=CCN1CCc2cccc3c2[C@@H]1Cc1ccc(O)c(O)c1-3,"activity change, negative = inhibition",[1],-21.9% [at 38 µM]
same,Potency,[5],3.16 µM (active)
same,outcome,[3],inactive
same,Potency,[4],> 46 µM
same,outcome,[6],inactive
same,Potency,[7],inactive
same,Potency,[8],10 µM (active)
same,Potency,[9],inactive
same,outcome,[10],inactive
same,Potency,[11],inactive
same,outcome,[12],inactive
same,outcome,[13],inactive
same,outcome,[14],inactive
COC(=O)C(O)(c1c[nH]c2ccccc12)C(F)(F)F (stereo not drawn),"activity change, negative = inhibition",[1],-14.1%
same,"activity change, negative = inhibition",[2],-8.45%
same,outcome,[3],inactive
same,Potency,[4],> 20.6 µM
COc1ccc(C2SCC(=O)Nc3c2c(=O)[nH]n3C2CCCCCC2)cc1 (stereo not drawn),"activity change, negative = inhibition",[1],-18.2%
same,"activity change, negative = inhibition",[2],1.93%
same,outcome,[3],inactive
same,Potency,[4],> 20.6 µM
CC1(C)[C@@H]2CC[C@]1(C)CN(CCC[N+](C)(C)C)C2,"activity change, negative = inhibition",[1],-4.07% [at 7.69 µM]
same,"activity change, negative = inhibition",[5],-6.8% [at 2.29 µM]
same,"activity change, negative = inhibition",[2],-12.6% [at 7.69 µM]
same,Potency,[4],> 46 µM
same,Potency,[15],> 9.22 µM
same,"activity change, negative = inhibition",[16],0.443% [at 11.4 µM]
same,outcome,[6],inactive
COc1ccccc1-n1c(O)c(C=NCCCn2ccnc2)c(=O)[nH]c1=O,"activity change, negative = inhibition",[1],6.21%
same,"activity change, negative = inhibition",[2],10.5%
same,outcome,[3],inactive
same,Potency,[4],> 20.6 µM
NCC[Se][Se]CCN,"activity change, negative = inhibition",[1],19.7% [at 7.69 µM]
same,Potency,[5],3.16 µM (active)
same,outcome,[3],inactive
same,Potency,[4],> 46 µM
same,Potency,[15],> 9.22 µM
same,"activity change, negative = inhibition",[16],-20.9% [at 11.4 µM]
same,outcome,[6],inactive
COC[C@@H]1OC(=O)c2coc3c2[C@]1(C)C1=C(C3=O)[C@H]2CCC(=O)[C@]2(C)C[C@@H]1OC(C)=O,"activity change, negative = inhibition",[1],-78.2% [at 38 µM] (active)
same,Potency,[5],inactive
same,Potency,[4],> 46 µM
same,Potency,[15],> 46 µM
same,outcome,[6],inactive
same,Potency,[17],inactive
same,Potency,[18],inactive
same,Potency,[19],inactive
CCOc1ccc(Cc2c(O)[nH]c(=O)[nH]c2=O)cc1,"activity change, negative = inhibition",[1],-3.54%
same,"activity change, negative = inhibition",[2],3.49%
same,outcome,[3],inactive
same,Potency,[4],> 20.6 µM
O=c1[nH]c(=O)n(-c2cccc3ccccc23)c(O)c1C=NCCCn1ccnc1,"activity change, negative = inhibition",[1],14.5%
same,"activity change, negative = inhibition",[2],-7.5%
same,outcome,[3],inactive
same,Potency,[4],> 20.6 µM
COc1ccc(Cn2c(O)c(C=NCCN3CCOCC3)c(=O)[nH]c2=O)cc1,"activity change, negative = inhibition",[1],-6.69%
same,"activity change, negative = inhibition",[2],-3.63%
same,outcome,[3],inactive
same,Potency,[4],> 20.6 µM
